Measurements reported in PubChem BioAssay (EPA / NIEHS).
Activity calls are given as the source filed them. The calls were made as follows: active = hit-call score of the fitted dose curve at least 0.9, where 1 is the maximum; inactive = score below 0.9.

Read-out: Broad substrate specificity ATP-binding cassette transporter ABCG2 (Homo sapiens) (UniProt Q9UNQ0)
Experiment: LTEA_HepaRG_ABCG2: Life Technologies and Expression Analysis (LTEA) Assay for ABC Transporter (ABCG2) using HepaRG (AID 2283465)
Settings: mRNA level, 48 h; actives raise or lower the signal
Protocol: LTEA_HepaRG is a cell based, multiplexed-readout assay that uses HepaRG, a human liver cell line, with measurements taken at 48 hours after chemical dosing on a 96-well plate.LTEA_HepaRG_ABCG2 is one of 102 assay component(s) measured in the LTEA HepaRG cell culture assay. It is a marker of Steatosis/NR mediated transport.Data from the assay component LTEA_HepaRG_ABCG2 was analyzed into 1 endpoint. This assay endpoint, LTEA_HepaRG_ABCG2, was analyzed with bidirectional fitting relative to DMSO as the negative control and baseline of activity. Using a type of inducible reporter, measures of mRNA induction for gain or loss-of-signal activity can be used to understand regulation of transcription factor activity. To generalize the intended target to other relatable targets, this assay endpoint is annotated to the transporter intended target family, where the subfamily is ABC transporter.
A total of 1060 chemcials from the ToxCast library were tested in eight-point concentration-response experiments. Cell culture and cytotoxicity assays were conducted at Thermo Fisher Scientific's Custom Services facility (Madison, WI). A single lot of human HepaRG cells (Thermo Fisher Scientific, Frederick, MD) was used for the cell culture experiments. 96-well format collagen type I coated plates of human HepaRG cells were prepared using established methods. Briefly, cryopreserved HepaRG cells were thawed, plated at a density of approximately 100,000 cells/well in HepaRG Thaw, Plate, and General Purpose media (HPRG770, Thermo Fisher Scientific), and incubated for 48 hours. 0.5% DMSO was selected as vehicle control to balance the requisite need of DMSO in HepaRG cultures to maintain differentiation (for example, baseline metabolism, proportions of hepatocytes vs. cholangiocytes), while enabling further hepatic receptor pathway activation (for example, PXR and CAR) in response to chemical exposure. 48 hours after plating, the culture medium was replaced with HepaRG Serum-Free Incudtion Media. Cells were exposed to each test chemical in duplicate and maintained in CO2 incubators for another 48 hours. Chemical plates were thawed to room temperature and 200x concentrations of treatment groups were prepared. 8-point conentration-reponse curves were made with the highest exposure at 100 uM, followed by half-log dilutions, all in 0.5% DMSO. Each test plate contained variouse controls, induction positive controls (1mM phenobarbital), cytotoxicity positive controls ([…] aflatoxin B1), vehicle controls (0.5% DMSO), and total lysis controls (0.5% DMSO). Cell morphology images were taken using an Essen IncuCyte FLR automated microscope, with six 96-well plates imaged in about 24 minutes. Images were captured and exported and JPEG files. Spent culture media was transfered to black-well plates for the LDH assay, and remaining media was sorted at -80 C for later use. Cells were treated with RLT buffer and frozen until shipped for gene expression analysis. Total RNA was isolated from the cell suspension in 75 uL of Buffer RLT (Qiagen, Germantown, MD 20874) by Quintiles/Expression Analysis (Durham, NC) using a custom isolation procedure. Total RNA from each plate well was transferred to a preamplification plate. Fluidigm's 96.96 Dynamic ArrayTM (Fluidigm, Amsterdam, the Netherlands) technology was used for gene expression analyses by quantitative reverse transcription polymerase chain reaction (qRT-PCR, performed by Quintiles/Expression Analysis, Durham, NC)89. Standard TaqManTM Assays (Applied Biosystems/ThermoFisher Scientific, Foster City, CA) were used to assess the expression of 93 genes selected based on their selectivity and sensitivity to important hepatic receptors known to be modulated by environmental chemicals; importance in human hepatocyte functionality; and hepatotoxicity. […]

Sequence of Broad substrate specificity ATP-binding cassette transporter ABCG2 (Homo sapiens) (Q9UNQ0 whole entry, looked up): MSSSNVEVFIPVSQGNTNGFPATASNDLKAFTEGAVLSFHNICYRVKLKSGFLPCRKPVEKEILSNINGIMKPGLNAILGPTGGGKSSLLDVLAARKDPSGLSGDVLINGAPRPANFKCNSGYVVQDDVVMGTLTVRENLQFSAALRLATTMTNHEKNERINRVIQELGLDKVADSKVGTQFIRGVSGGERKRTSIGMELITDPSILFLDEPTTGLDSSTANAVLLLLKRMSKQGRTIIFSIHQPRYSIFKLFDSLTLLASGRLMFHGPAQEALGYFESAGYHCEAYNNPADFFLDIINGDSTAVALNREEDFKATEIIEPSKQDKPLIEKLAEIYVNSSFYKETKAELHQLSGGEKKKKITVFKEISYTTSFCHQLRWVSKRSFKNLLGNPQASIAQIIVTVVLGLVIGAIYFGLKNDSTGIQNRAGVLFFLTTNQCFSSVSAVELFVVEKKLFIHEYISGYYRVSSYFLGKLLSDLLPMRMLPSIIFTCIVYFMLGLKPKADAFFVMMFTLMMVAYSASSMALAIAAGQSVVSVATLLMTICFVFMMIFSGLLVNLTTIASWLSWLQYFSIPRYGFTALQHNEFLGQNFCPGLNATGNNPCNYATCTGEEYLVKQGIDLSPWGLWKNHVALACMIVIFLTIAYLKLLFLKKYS

CC(C)O.CC(C)O.OCCN(CCO)CCO.OCCN(CCO)CCO.[Ti] was tested. Which outcome did it give?
Its outcome is “inactive”.

How did the outcome turn out when Clc1cccc(Cl)c1 was run?
The outcome was “inactive”.

CCCCCCCCCCCCc1cccc(S(=O)(=O)O)c1 was tested. Which outcome did it give?
The outcome was “inactive”.

For Oc1c(Cl)cc(Cl)cc1Cl, which outcome is on record?
Its outcome is “inactive”.

For CC(C)(C)c1ccccc1O, which outcome is on record?
The outcome was “inactive”.

Cc1cc(C)cc(C)c1 was tested. Which outcome did it give?
Its outcome is “inactive”.

How did the outcome turn out when Clc1cccc(Cl)c1Cl was run?
Its outcome is “inactive”.

COc1ccccc1N was tested. Which outcome did it give?
The outcome was “inactive”.

With OCCN(CCO)CCO as the molecule, how does the outcome read?
Its outcome is “inactive”.

For N#Cc1cccnc1, which outcome is on record?
The outcome was “inactive”.

For O=C(N[C@H]1CN2CCC1CC2)c1ccc2c(c1)OCCO2, which outcome is on record?
Its outcome is “inactive”.

With O=C(O)C1(c2ccc3c(c2)OC[C@H](Cc2ccc(-c4ccccc4)cc2)[C@H]3O)CCCC1 as the molecule, how does the outcome read?
The outcome was “inactive”.

With Oc1cc(Cl)c(Cl)cc1Cl as the molecule, how does the outcome read?
Its outcome is “inactive”.

CN(C)C(=S)S was tested. Which outcome did it give?
The outcome was “inactive”.
